Values joined by “and” are separate entries in the source; they are usually repeats but may differ in a detail not shown here. Equal entries are not always repeated. Results filed as inconclusive are left out. Active and inactive are the calls of the source. Unless noted, calls follow the shape of the dose curve; as a rule, active = well fitted curve in the direction sought with a large enough effect; inconclusive = small, poorly fitted or top-dose-only effect, or another doubt; inactive = no such curve, though single readings can be large; an effect the other way counts as inactive or inconclusive.
Tests used:
[1] = P-glycoprotein substrates identified in KB-3-1 adenocarcinoma cell line, qHTS therapeutic library screen (AID 1346986); also: nearly all actives have a fitted effect of over 60% in size;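 also: potency is read from the fitted curve at half-maximal effect; potency is for cytotoxicity meaning loss of cell viability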
Outline: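 In 1536-well format, 500 cells/well received pinned compound titrations and were incubated 72 h, 5% CO2. Viability was read by CellTiter-Glo; cytotoxic if AC50 < 10 uM and efficacy >50%.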

[2] = P-glycoprotein substrates identified in KB-8-5-11 adenocarcinoma cell line, qHTS therapeutic library screen (AID 1346987); also: nearly all actives have a fitted effect of over 65% in size; also: potency is read from the fitted curve at half-maximal effect
Outline: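 Compounds are pinned in dose-response onto KB-8-5-11 cells (500 cells/well, colchicine-free medium) and left 72 h at 37 degree C. CellTiter-Glo luminescence then yields AC50 values.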

[3] = Cytotoxicity counterscreen for inhibitors of SARS-CoV-2 cell entry (AID 1645845; calls by dose curve; also: % is scaled to controls: 0 for no effect and ±100 for the full control effect; nearly all actives have a fitted effect of over 50% in size)
Outline: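 Counterscreen run in the same HEK293-ACE2 line as the pseudotyped-particle entry assay, without particles. Viability after 48 h at 37 C was read as ATP luminescence, scaled between cell-containing and cell-free wells.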

[4] = Primary qHTS for inhibitors of nuclear receptor binding SET domain protein 2 (NSD2) in an RCH-ACV wild type WT cells (2C) (AID 1645877); also: nearly all actives have a fitted effect of over 70% in size; also: potency is read from the fitted curve at half-maximal effect
[5] = target: Glutathione peroxidase 1 (Homo sapiens) (UniProt P07203); test: Primary qHTS Assay for Inhibitors of Recombinant Selenoprotein Glutathione Peroxidase 1 (GPX1) (AID 1845191); also: nearly all actives have a fitted effect of over 65% in size
Outline: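 GR-coupled readout: NADPH consumption tracked by fluorescence, ex 340/em 450 nm, at t=0 and after 15 min at RT. Final mix 10 nM GPX1, 1 mM GSH, 0.5 mM CHP, 0.5 mM NADPH, 100 nM GR, 0.01% BSA, following 30 min enzyme–compound preincubation.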

[6] = target: Phospholipid hydroperoxide glutathione peroxidase GPX4 (Homo sapiens) (UniProt P36969); test: Primary qHTS Assay for Inhibitors of Recombinant Selenoprotein Glutathione Peroxidase 4 (GPX4) (AID 1845192); also: % is scaled to controls: 0 for no effect and ±100 for the full control effect; nearly all actives have a fitted effect of over 65% in size
Outline: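 Steps: GPX4 plus compound, 30 min RT; add GR/GSH/NADPH master mix; start with cumene hydroperoxide; read 340/450 nm fluorescence at 0 and 15 min. Finals were 200 nM GPX4, 1 mM GSH, 0.5 mM CHP, 0.5 mM NADPH, 100 nM GR.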

[7] = qHTS drug screen for cell cycle checkpoint inhibitors in PARPi-resistant BRCA-mutant ovarian cancer cell lines. (AID 1963452; calls by dose curve); conditions: PEO1/OlaR viability, CellTiter-Glo luminescence, 96 h, stronger effect = lower value
Outline: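 PEO1, PEO4 and PEO1/OlaR ovarian cancer cells, 600 per well, exposed 96 h at 37C to a dilution series. Viability read by CellTiter-Glo luminescence, normalized to DMSO and empty wells; activity summarized as Z-AUC.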

[8] = AP1 Signaling Pathway (AID 357; active = well fitted curve in either direction with a large enough effect, not every such curve was filed as active; also: % is scaled to controls: 0 for no effect and ±100 for the full control effect)
Outline: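 ME-180 cells with beta-lactamase reporter under AP-1 response element, stimulated with EC50 EGF; compounds tested in titration series, 5 h at 37 °C. CCF4 substrate added 2.5 h at room temperature; 460/530 nm emission ratio gave %activity and AC50.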

[9] = target: Cytochrome P450 1A2 (Homo sapiens) (UniProt P05177); test: p450-cyp1a2 (AID 410; calls by dose curve;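 also: -100% = full effect of reference inhibitor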)
Outline: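 Luminescent demethylation readout: Luciferin-ME (100uM, equal to Km) turned over by 20nM CYP1A2 for 60 min at room temperature after NADPH regeneration addition, following 10 min compound preincubation. Normalization used 57 uM furafylline as full inhibition.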

[10] = Stat Signaling Pathway (AID 446; active = well fitted curve in either direction with a large enough effect, not every such curve was filed as active;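 also: ME-180 cervical cancer cells given 40 pM IL-6 alongside compound; SIE-controlled beta-lactamase reporter measured as 460/530 nm FRET emission ratio; % is scaled to controls: 0 for no effect and ±100 for the full control effect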)
Outline: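 FRET read-out (405 nm excitation, 460/530 nm emission) of a beta-lactamase reporter under a STAT-inducible element in ME-180 cervical carcinoma cells. Cells with compound receive 40 pM IL-6 for 5 h. Values are normalised to AC90 stimulation and AC90 JAK-inhibitor controls.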

[11] = target: Glucocorticoid receptor (Homo sapiens) (UniProt P04150); test: GR-GFP Redistribution (AID 450;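 active = compounds whose dose series gives a full or clear partial fitted curve of increased nuclear translocation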; also: potency is read from the fitted curve at half-maximal effect); conditions: U2OS GR-GFP nuclear translocation, laser cytometry, 2 h
[12] = target: Glucocorticoid receptor (Homo sapiens) (UniProt P04150); test: GR-EFC Redistribution (AID 451; calls by dose curve; also: potency is read from the fitted curve at half-maximal effect); conditions: CHO-K1 GR-EFC translocation, beta-gal luminescence, 2 h
Outline: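 CHO-K1 cells expressing nuclear EA and GR-ED fragments of b-gal; compounds titrated up to 46 uM final, 2 h at 37 C. GR nuclear translocation read as complemented b-gal luminescence after 1 h RT detection.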

[13] = target: Mitogen-activated protein kinase 10 (Mus musculus) (UniProt Q61831); test: JNK3 AlphaScreen Assay (AID 530; active = well fitted curve in either direction with a large enough effect, not every such curve was filed as active;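 also: kinase came from lysate of stimulated human HepG2 cells; signal reports phosphorylation of biotinylated GST-cJun 1-79 at Ser73 with 10 µM ATP; % is scaled to controls: 0 for no effect and ±100 for the full control effect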)
Outline: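 Activity was read by AlphaScreen after JNK3-containing HepG2 lysate (cytokine pre-activated) phosphorylated biotinylated GST-cJun with 10 uM ATP at room temperature. Phospho-Ser73 cJun antibody with Protein-A acceptor beads provided detection.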

[14] = target: 3',5'-cyclic-AMP phosphodiesterase 4B (Homo sapiens) (UniProt Q07343); test: qHTS Assay for Inhibitors of PDE-IV (AID 607; active = well fitted activation curve with a large enough effect in the main read-out, with a control signal flat, not every such curve was filed as active; also: % of control where 0% means no effect)
Outline: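 Cell-based read-out of cAMP via a modified cyclic nucleotide-gated channel and membrane potential dye (535/590 nm) in HEK293 cells expressing PDE4 endogenously. Compounds tested up to 22.9 uM final; 100 uM RO 20-1724 reference.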

[15] = target: Cytochrome P450 2C9 (Homo sapiens) (UniProt P11712); test: qHTS Assay for Inhibitors and Substrates of Cytochrome P450 2C9 (AID 883); also: % is scaled to controls: 0 for no effect and ±100 for the full control effect; nearly all actives have a fitted effect of over 60% in size
Outline: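 10nM CYP2C9 + 100uM Luciferin-H (=KM), 25mM KPO4; cpd 10 min 37C; NADPH regen, 60 min 37C; stop/detect with P450 Glo-Buffer 20 min; luminescence. Norm. to 57uM sulphaphenazole as full inhibition.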

[16] = target: Cytochrome P450 3A4 (Homo sapiens) (UniProt P08684); test: qHTS Assay for Inhibitors and Substrates of Cytochrome P450 3A4 (AID 884); also: % is scaled to controls: 0 for no effect and ±100 for the full control effect; nearly all actives have a fitted effect of over 50% in size
Outline: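 Luminescent readout of luciferin produced by CYP3A4 (20 nM) dealkylation of Luciferin-PPXE, 25 uM (its KM). NADPH-driven reaction ran 60 min at RT after 10 min compound preincubation; data scaled to 57 uM ketoconazole as 100% inhibition.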

[17] = target: Cytochrome P450 2D6 (Homo sapiens) (UniProt P10635); test: qHTS Assay for Inhibitors and Substrates of Cytochrome P450 2D6 (AID 891);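 also: luciferin methyl ether substrate demethylated by CYP2D6 with NADPH regeneration; % is scaled to controls: 0 for no effect and ±100 for the full control effect; nearly all actives have a fitted effect of over 60% in size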
Outline: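 Luminescent read-out of luciferin formed by 5 nM human CYP2D6 demethylating 30 uM Luciferin-ME EGE (Km level) over 60 min at room temperature after NADPH regeneration addition. Data normalized to full inhibition by 1.43 uM quinidine.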

[18] = target: Cytochrome P450 2C19 (Homo sapiens) (UniProt P33261); test: qHTS Assay for Inhibitors and Substrates of Cytochrome P450 2C19 (AID 899); also: % is scaled to controls: 0 for no effect and ±100 for the full control effect; nearly all actives have a fitted effect of over 60% in size
Outline: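 Luminescent read-out of luciferin formed from Luciferin-H EGE (10uM, equal to KM). Enzyme 5nM in 50mM KPO4; compound added, 10 min at 37C, then NADPH regenerating system for 60 min at 37C. Full inhibition defined by 57uM ketoconazole.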

[19] = qHTS Assay for Lipid Storage Modulators (AID 1519; calls by dose curve; as to activity change, negative = inhibition: % is scaled to controls: 0 for no effect and ±100 for the full control effect); conditions: Drosophila S3 cells, BODIPY lipid droplet/cell ratio, laser cytometry, cells loaded with oleic acid
Outline: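 Cells seeded at 5,000 per well were treated with compounds over a concentration series and loaded with oleic acid (400 uM, as added). Lipid droplet fluorescence (488 nm excitation, 500-530 nm channel) was read by laser-scanning cytometry and normalized to 20 uM Triacsin C.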

[20] = target: Ubiquitin carboxyl-terminal hydrolase 1 (Homo sapiens) (UniProt O94782); test: Inhibitors of USP1/UAF1: Pilot qHTS (AID 504865);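 also: rhodamine fluorescence freed from ubiquitin-rhodamine substrate followed over time; top concentration of the series differs between compounds; % is scaled to controls: 0 for no effect and ±100 for the full control effect; nearly all actives have a fitted effect of over 35% in size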
Outline: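 Enzyme-free wells gave the negative control, while test wells held 1nM USP1/UAF1 preincubated with compound for 15 min at room temperature. Ub-Rho at 150nM final started the reaction, and fluorescence at 480/540 nm was recorded kinetically.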

[21] = target: DNA dC->dU-editing enzyme APOBEC-3G (Homo sapiens) (UniProt Q9HC16); test: qHTS for inhibitors of Vif-A3G interactions: Validation (AID 588379); also: 0% is about no effect
Outline: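 Yellow fluorescence (Ex 488, Em 500-530) of Vif-coexpressing HeLa A3G-eYFP cells, scanned by Acumen cytometer, reports blocked A3G degradation. Cells plated at 700/well overnight at 37 deg C before compound addition, then a further overnight compound incubation at 37 deg C.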

[22] = Primary qHTS for inhibitors of nuclear receptor binding SET domain protein 2 (NSD2) in an isogenic RCH-ACV NSD2 p.E1099K mutant (9B) (AID 1645876); also: % is scaled to controls: 0 for no effect and ±100 for the full control effect; nearly all actives have a fitted effect of over 70% in size
[23] = target: Luciferin 4-monooxygenase (Photinus pyralis) (UniProt P08659); test: Biochemical firefly luciferase enzyme assay for NPC (AID 624030);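 also: purified P. pyralis luciferase at 10 nM with luciferin and ATP substrate; 0% = DMSO and -100% = full luciferase inhibition by PTC124 control; nearly all actives have a fitted effect of over 70% in size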
Outline: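 Purified P. pyralis luciferase at 10 nM in 50 mM Tris Acetate (final), luminescence read within 5 minutes of enzyme addition to compounds. Activity normalised to PTC124 versus DMSO; concentration-response curves classed by r2, magnitude and activity.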

[24] = qHTS Assay for Identifying Gametocytocidal Compounds (AID 743244);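 also: % is scaled to controls: 0 for no effect and ±100 for the full control effect; actives lower the fluorescent signal which means gametocytes are killed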; conditions: P. falciparum 3D7 stage III-V gametocytes, alamarBlue, 72 h; max response: stronger effect = lower value
Outline: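 P. falciparum 3D7 stage III–V gametocytes (20,000 cells/well) were exposed to compounds for 72 h at 37 °C, 5% CO2. AlamarBlue was then added for 24 h; decreased resorufin fluorescence (Ex 525/Em 598 nm) indicated loss of viability.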

astro = test: Drug repurposing screens with cells derived from glioblastoma tumor samples (AID 1345199); conditions: viability, ATP luminescence, 48 h; series mostly up to 45.9 µM; also: % is scaled to controls: 0 for no effect and ±100 for the full control effect; nearly all actives have a fitted effect of over 40% in size
Outline: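 Primary testing used CD133+ neurospheres from four GBM patients, seven concentrations, 48 h exposure and ATP-based viability; confirmation added three slower-growing patient lines.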

[25] = qHTS for Inhibitors of the Functional Ribonucleoprotein Complex (vRNP) of Lassa (LASV) Arenavirus: LASV Primary Screen - GLuc reporter signal (AID 1347082; calls by dose curve; tested in HEK293 reporter line)

Glucocorticoid receptor (Homo sapiens), sequence (P04150 whole entry, looked up, the tested form may be a part): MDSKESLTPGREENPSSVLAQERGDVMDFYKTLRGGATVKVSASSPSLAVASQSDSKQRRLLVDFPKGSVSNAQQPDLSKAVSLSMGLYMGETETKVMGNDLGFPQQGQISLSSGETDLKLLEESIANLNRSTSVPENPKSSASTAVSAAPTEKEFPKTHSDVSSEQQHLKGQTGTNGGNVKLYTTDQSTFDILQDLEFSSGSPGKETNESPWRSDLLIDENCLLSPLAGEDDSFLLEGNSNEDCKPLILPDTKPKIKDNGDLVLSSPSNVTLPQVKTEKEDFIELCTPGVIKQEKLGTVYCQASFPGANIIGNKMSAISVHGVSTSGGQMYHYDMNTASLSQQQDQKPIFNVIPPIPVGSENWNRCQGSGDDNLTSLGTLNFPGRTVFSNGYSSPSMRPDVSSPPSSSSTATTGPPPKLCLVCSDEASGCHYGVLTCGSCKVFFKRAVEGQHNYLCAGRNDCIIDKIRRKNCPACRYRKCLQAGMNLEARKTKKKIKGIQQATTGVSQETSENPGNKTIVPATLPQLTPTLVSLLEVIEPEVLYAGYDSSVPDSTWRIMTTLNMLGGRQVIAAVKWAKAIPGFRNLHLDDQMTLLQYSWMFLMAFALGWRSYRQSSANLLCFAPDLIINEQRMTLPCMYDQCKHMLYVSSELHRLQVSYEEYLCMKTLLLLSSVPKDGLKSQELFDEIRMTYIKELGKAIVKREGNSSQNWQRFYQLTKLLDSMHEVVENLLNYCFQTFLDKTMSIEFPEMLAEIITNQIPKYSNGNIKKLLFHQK
Cytochrome P450 2C9 (Homo sapiens), sequence (P11712 whole entry, looked up): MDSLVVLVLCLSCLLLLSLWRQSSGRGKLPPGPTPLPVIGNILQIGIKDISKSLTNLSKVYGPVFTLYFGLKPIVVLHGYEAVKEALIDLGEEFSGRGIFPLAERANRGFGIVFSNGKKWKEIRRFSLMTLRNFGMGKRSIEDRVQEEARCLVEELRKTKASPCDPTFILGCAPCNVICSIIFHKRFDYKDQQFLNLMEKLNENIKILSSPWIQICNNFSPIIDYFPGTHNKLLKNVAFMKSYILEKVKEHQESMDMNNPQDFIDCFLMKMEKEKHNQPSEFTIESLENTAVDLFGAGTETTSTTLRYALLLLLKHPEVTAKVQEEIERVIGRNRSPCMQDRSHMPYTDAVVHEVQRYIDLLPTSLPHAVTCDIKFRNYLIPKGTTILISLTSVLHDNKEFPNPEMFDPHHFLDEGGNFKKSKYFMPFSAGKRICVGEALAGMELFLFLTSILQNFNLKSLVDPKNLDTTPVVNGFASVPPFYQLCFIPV
Glutathione peroxidase 1 (Homo sapiens), sequence (P07203 whole entry, looked up): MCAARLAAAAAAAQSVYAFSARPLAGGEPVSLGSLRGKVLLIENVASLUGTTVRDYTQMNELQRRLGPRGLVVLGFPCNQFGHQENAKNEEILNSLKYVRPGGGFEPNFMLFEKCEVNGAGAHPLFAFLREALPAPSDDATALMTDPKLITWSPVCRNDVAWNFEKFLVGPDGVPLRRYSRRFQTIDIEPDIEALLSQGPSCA
Cytochrome P450 1A2 (Homo sapiens), sequence (P05177 whole entry, looked up): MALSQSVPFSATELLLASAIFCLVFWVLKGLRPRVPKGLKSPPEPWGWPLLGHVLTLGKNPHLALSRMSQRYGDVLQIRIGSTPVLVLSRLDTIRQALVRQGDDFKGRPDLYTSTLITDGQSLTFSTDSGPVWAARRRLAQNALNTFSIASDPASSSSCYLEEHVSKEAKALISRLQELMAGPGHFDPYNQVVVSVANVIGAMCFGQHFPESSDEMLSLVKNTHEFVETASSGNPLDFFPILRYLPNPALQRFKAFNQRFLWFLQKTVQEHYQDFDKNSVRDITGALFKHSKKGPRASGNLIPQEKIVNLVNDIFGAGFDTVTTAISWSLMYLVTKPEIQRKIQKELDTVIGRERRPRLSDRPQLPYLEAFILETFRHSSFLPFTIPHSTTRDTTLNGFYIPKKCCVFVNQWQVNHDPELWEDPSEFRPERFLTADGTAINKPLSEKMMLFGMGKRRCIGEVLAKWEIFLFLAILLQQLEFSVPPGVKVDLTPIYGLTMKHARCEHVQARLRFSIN
Cytochrome P450 2C19 (Homo sapiens), sequence (P33261 whole entry, looked up): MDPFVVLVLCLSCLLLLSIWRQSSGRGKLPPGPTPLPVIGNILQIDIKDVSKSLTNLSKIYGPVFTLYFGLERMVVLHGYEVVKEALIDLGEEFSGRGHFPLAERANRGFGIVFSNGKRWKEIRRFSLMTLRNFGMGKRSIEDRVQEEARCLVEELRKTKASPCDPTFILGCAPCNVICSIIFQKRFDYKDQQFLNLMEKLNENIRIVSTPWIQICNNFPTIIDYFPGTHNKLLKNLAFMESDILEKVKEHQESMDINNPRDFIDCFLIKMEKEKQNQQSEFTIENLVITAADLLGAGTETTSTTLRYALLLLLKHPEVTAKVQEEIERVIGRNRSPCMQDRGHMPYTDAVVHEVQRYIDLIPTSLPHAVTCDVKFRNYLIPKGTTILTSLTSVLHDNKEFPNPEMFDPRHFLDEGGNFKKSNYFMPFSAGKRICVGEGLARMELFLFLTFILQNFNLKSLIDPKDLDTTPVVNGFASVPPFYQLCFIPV
Phospholipid hydroperoxide glutathione peroxidase GPX4 (Homo sapiens), sequence (P36969 whole entry, looked up): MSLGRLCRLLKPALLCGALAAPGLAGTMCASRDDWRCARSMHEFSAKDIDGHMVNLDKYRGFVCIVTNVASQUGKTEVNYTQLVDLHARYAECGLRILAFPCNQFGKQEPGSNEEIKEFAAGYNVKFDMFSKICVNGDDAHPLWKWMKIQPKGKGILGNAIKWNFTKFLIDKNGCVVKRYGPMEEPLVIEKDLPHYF
Ubiquitin carboxyl-terminal hydrolase 1 (Homo sapiens), sequence (O94782 whole entry, looked up): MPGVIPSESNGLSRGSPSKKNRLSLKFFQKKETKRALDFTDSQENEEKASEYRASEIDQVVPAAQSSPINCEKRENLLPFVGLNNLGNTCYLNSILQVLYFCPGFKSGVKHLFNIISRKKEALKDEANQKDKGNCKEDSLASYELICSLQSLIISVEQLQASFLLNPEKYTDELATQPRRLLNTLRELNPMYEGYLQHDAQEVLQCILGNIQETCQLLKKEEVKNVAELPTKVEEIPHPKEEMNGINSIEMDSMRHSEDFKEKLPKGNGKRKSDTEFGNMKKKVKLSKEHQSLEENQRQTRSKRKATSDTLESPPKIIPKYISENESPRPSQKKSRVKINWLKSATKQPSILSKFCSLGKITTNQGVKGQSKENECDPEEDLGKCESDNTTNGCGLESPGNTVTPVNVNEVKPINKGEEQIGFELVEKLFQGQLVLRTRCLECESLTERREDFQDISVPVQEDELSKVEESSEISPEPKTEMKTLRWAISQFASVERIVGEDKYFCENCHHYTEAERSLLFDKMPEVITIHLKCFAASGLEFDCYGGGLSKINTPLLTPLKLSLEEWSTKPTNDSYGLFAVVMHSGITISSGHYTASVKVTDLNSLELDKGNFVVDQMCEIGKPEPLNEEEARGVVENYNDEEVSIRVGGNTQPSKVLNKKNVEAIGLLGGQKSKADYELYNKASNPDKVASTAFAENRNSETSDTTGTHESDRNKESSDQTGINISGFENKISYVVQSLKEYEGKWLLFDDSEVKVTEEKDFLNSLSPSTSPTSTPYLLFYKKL
DNA dC->dU-editing enzyme APOBEC-3G (Homo sapiens), sequence (Q9HC16 whole entry, looked up): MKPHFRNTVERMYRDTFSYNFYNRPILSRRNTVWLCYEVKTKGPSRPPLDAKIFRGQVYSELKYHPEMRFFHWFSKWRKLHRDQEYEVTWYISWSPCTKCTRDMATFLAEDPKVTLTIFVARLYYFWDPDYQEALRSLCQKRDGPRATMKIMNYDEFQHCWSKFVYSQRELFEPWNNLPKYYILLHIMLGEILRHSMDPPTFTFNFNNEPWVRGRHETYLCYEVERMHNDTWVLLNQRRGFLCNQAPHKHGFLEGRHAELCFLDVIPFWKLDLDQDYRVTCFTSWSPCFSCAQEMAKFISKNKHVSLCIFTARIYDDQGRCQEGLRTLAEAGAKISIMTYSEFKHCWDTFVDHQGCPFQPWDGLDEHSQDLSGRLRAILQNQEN
Cytochrome P450 3A4 (Homo sapiens), sequence (P08684 whole entry, looked up): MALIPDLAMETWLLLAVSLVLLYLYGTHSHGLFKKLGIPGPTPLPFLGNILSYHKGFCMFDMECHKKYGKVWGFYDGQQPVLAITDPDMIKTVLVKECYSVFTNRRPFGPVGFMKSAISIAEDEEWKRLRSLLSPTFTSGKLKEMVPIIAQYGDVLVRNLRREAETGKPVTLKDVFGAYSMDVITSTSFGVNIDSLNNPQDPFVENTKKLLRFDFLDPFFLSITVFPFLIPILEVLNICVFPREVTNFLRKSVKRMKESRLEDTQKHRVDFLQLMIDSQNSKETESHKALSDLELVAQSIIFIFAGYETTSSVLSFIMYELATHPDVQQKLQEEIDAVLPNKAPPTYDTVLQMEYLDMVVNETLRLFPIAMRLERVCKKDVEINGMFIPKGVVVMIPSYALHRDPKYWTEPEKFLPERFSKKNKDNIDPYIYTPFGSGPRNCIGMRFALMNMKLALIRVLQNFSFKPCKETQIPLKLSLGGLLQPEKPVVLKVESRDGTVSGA
Cytochrome P450 2D6 (Homo sapiens), sequence (P10635 whole entry, looked up): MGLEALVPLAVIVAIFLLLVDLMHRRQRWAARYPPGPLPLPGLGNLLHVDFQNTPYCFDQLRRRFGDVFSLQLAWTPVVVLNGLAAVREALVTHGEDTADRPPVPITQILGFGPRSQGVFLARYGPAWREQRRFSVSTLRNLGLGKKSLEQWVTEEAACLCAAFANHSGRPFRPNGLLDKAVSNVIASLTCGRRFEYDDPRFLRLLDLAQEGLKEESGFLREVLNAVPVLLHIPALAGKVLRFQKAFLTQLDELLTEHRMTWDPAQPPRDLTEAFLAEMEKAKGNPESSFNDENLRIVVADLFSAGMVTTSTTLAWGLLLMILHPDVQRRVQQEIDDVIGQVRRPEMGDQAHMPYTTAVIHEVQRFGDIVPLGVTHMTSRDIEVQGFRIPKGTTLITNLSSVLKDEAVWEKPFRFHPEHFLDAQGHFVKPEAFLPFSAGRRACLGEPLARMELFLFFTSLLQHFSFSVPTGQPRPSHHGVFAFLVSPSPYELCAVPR

COc1cc2c(cc1F)C(c1ccccc1Cl)=Nc1c(n[nH]c1C)N2
inactive: Potency [3] | Potency [5] | Potency [6] | Z-AUC [7] -0.71
-0.718: Z-AUC ([7]; measured here: PEO4 Z-AUC)
active: Potency [1] 2060 nM | Potency [2] 1300 nM | Potency [4] 1030 nM
-0.883: Z-AUC ([7]; measured here: PEO1 parental Z-AUC)

COc1ccn(C)c(=O)c1C#N
5.59% and -19.6%: max response ([19]; measured here: lipid channel max response)
inactive: outcome [8] | Potency [9] | outcome [10] | Potency [11] > 20.6 µM and > 46 µM | Potency [12] > 20.6 µM and > 46 µM | outcome [13] | Potency [14] | Potency [15] | Potency [16] | Potency [17] | Potency [18] | activity change, negative = inhibition ([19]; at 25.7 µM (top of the series)) -0.52% | activity change, negative = inhibition ([19]; at 57.5 µM (top of the series)) 1.07% | Potency [20] | Potency [21] | Potency [1] | Potency [2] | Potency [22] | Potency [4] | Potency [5]
4.19% and -22.1%: max response ([19]; measured here: cell count channel max response)

CC[C@@H](O)C(C[C@@H](C)N(C)C)(c1ccccc1)c1ccccc1
inactive: Potency [23] | max response [24] 5.08% | Potency (astro)

C/C=C1\NC(=O)[C@H](CC(N)=O)N(C)C(=O)C([C@@H](C)O)NC(=O)C(CCCc2ccc(OC)cc2)NC(=O)[C@H](C(C)C)NC(=O)/C(=C\C)NC(=O)[C@H](O)[C@@H](C[C@@H](O)CCCCCCC)NC(=O)[C@H](C)NC(=O)CN(C)C(=O)[C@H](CCC(N)=O)NC1=O (stereo partly specified)
inactive: Potency [25]

CC(=O)O[C@@]12CO[C@@H]1C[C@@H](O)[C@@]1(C)C(=O)[C@H](O)C3=C(C)[C@@H](OC(=O)[C@H](O)[C@@H](NC(=O)c4ccccc4)c4ccccc4)C[C@@](O)([C@@H](OC(=O)c4ccccc4)C12)C3(C)C (stereo partly specified)
inactive: Potency [25]
